Test results from PubChem BioAssay AID1159580 (chemical genetic matrix, 2015).
The whole screen tested about 5,500 compounds, of which about 2,000 (36%) were called active. Roughly 18% stayed inconclusive and do not appear here. Rule as the data show it: active = normalized growth mostly below about 0.91 (no sharp cut-off); inconclusive = no clear call, values can overlap the other calls; inactive = mostly above about 0.92. Some of the results follow.

Experiment: chemical genetic growth profiling, strain panel (AID 1159580);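 also: tested at 20 µM; growth read once vehicle control cultures reached saturation at 30 °C; 1 = growth at the plate median or of vehicle wells; lower values mean less growth of the strain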
Conditions: S. cerevisiae deletion strains, growth OD

Measured: normalized growth

CCCCc1ccc(C(=O)O)nc1
inactive: locus YAL013W, strain DEP1, hits give low values 1.02 | locus YAL040C, strain CLN3, hits give low values 0.992 | locus YCL061C, strain MRC1 (second series), hits give low values 1 | locus YDR363W, strain ESC2, hits give low values 1.02 | locus YER002W, strain NOP16, hits give low values 1.05 | locus YGR078C, strain PAC10, hits give low values 1 | locus YJR075W, strain HOC1, hits give low values 1.07 | locus YNL175C, strain NOP13, hits give low values 0.988 | locus YNL197C, strain WHI3, hits give low values 1.01 | locus YNL224C, strain SQS1, hits give low values 0.979 | locus YNL322C, strain KRE1, hits give low values 1.02 | locus YOR083W, strain WHI5 (second series), hits give low values 1.05 | locus YPL055C, strain LGE1, hits give low values 1.03
